Shown are actives, neighbours in structure and some others; about 1.1% of the full set was active somewhere.
12-LOX inh – Primary qHTS assay for inhibitors of human arachidonate 12S-lipoxygenase (ALOX12): Round 2 | Potency, µM (series often up to 108 µM), usual class: inhibitors | purified 12hLO, xylenol orange hydroperoxide absorbance | hit rate 1.1% among 580,000 | Polyunsaturated fatty acid lipoxygenase ALOX12 (Homo sapiens), P18054
Target sequence (P18054 whole entry, looked up): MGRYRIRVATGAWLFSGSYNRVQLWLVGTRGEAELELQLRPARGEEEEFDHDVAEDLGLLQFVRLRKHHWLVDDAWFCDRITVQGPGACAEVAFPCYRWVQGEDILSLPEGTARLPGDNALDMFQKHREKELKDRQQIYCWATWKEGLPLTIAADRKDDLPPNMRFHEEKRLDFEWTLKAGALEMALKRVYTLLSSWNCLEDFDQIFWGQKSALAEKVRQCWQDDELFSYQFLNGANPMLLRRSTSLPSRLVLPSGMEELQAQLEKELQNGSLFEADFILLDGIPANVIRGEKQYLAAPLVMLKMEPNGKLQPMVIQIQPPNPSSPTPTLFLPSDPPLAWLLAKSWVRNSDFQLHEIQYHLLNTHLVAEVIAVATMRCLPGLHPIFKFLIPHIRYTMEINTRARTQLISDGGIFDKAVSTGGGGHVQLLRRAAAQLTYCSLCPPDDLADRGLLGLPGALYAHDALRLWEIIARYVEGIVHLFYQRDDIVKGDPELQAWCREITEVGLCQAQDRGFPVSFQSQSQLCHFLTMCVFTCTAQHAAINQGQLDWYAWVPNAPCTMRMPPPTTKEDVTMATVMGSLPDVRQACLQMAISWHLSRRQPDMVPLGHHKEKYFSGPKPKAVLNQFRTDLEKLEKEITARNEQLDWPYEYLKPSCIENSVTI
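Purified human 12hLO at 150 nM in 25 mM Hepes, 0.01% Triton X-100, pH 7.0, preincubated 15 min at room temperature with compound. Reaction started with 40 uM arachidonic acid, 30 min at room temperature. Hydroperoxide measured by Fe-xylenol orange, 573/405 nm absorbance ratio.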
USP2a inh – qHTS Assay for Inhibitors of Ubiquitin-specific Protease USP2a Using CHOP2 as the Reporter. USP2 core, Ub-CHOP2 coupled fluorogenic reporter, 485/531. Potency, µM (highest dose often 38.3 µM), hits mostly inhibitors. hit rate 0.01% among 330,000
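Cell-free coupled assay: 10nM USP2 core preincubated 30min RT with compound in Tris-HCl pH 8.0/CaCl2/CHAPS buffer, then 25nM Ub-CHOP2 and 25nM reporter substrate; fluorescence (Ex 485/Em 531) read after 60min RT, normalized to NEM inhibition, concentration-response curves fitted.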
PTAP TSG101 blk – qHTS Assay for Iinhibitors of HIV-1 Budding by Blocking the Interaction of PTAP/TSG101. Potency, µM (doses to about 115 µM), actives largely listed as inhibitors. AID 493005, 2010. Tumor susceptibility gene 101 protein (Homo sapiens), Q99816. 340,000 tested, under 10 active. Fluorescence polarization, FITC-PTAP peptide / Tsg101 binding; active = well fitted inhibition curve with a large enough effect in the main read-out, with a control signal flat, not every such curve was filed as active; inconclusive = small, poorly fitted or top-dose-only effect, or effect the other way, or a change in a side signal; inactive = no such curve, though single readings can be large or run the other way
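Compounds were pin-transferred onto Tsg101 binding domain (10 uM final) in HEPES pH 7.5 buffer, then FITC-PTAP peptide was added at 50 nM final. After 20 min at RT, polarization reported peptide displacement across a qHTS concentration series.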
Eya2 inh – qHTS Assay for Inhibitors of the Phosphatase Activity of Eya2; hit rate 0.006% among 330,000; AID 488837, 2010; recombinant Eya2, OMFP fluorescence dephosphorylation (OMFP is methylfluorescein phosphate); Protein phosphatase EYA2 (Homo sapiens), O00167; Potency, µM (series often up to 76.9 µM), usual class: inhibitors
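Eya2 (0.2 uM) preincubated 10 min at ambient with compound, then OMFP substrate added at 50 uM; 10 min reaction in 50 mM HEPES pH 7.5, 50 mM NaCl, 5 uM MgCl2, 0.05% BSA, 1 mM DTT. Fluorescence read at Ex 485/Em 525 nm.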
Large screens that a line does not name were inactive. Unless noted, calls follow the shape of the dose curve; as a rule, active = well fitted curve in the direction sought with a large enough effect; inconclusive = small, poorly fitted or top-dose-only effect, or another doubt; inactive = no such curve, though single readings can be large; an effect the other way counts as inactive or inconclusive.

COc1ccccc1C1CC(=O)Oc2cc(C)c(Cl)cc21 (stereo unspecified)	12-LOX inh 40µM
O=C(O)c1cccc(NC(=S)NC(=O)C(c2ccccc2)c2ccccc2)c1	12-LOX inh 28.2µM
CCn1cnnc1SCC(=O)Nc1sc2c(c1C#N)CCC(C)C2 (stereo unspecified)	none (no result: USP2a inh, PTAP TSG101 blk, Eya2 inh)
FC(F)(F)c1ccc(/C=N/Nc2ccc(Cl)cc2)cc1	12-LOX inh 7.1µM (no result: USP2a inh, PTAP TSG101 blk, Eya2 inh)
S=c1cn[nH]c2ccccc12	12-LOX inh 39.8µM (no result: USP2a inh, Eya2 inh)
COCC1CN(C)CC12CCN(Cc1ccc(F)c(Cl)c1)CC2 (stereo unspecified)	none (no result: USP2a inh, PTAP TSG101 blk, Eya2 inh)
CN(C)c1ccc(-c2noc([C@@H]3CCCN3CC3CCCCC3)n2)cn1	none (no result: USP2a inh, PTAP TSG101 blk, Eya2 inh)
Cc1cc(C)c(NC(=O)c2ccc3c(c2)CCC3)c(C)c1	none (no result: USP2a inh, PTAP TSG101 blk, Eya2 inh)
Cc1ccc(C)c(NC(=O)C2=Cc3sc4c(c3CS2)CCCC4)c1	12-LOX inh 17.8µM (no result: USP2a inh, PTAP TSG101 blk, Eya2 inh)
CC(C)(C)OC(=O)COC(=O)c1cccnc1Nc1ccccc1F	none (no result: USP2a inh, PTAP TSG101 blk, Eya2 inh)
CCC/C=C/c1ccc(CN2C(C(C)C)C(=O)N(Cc3cn(Cc4ccco4)nn3)CCS2(=O)=O)cc1 (stereo unspecified)	12-LOX inh 45µM (no result: USP2a inh, PTAP TSG101 blk, Eya2 inh)
COc1ccc(C(=O)NC(=S)Nc2cccc(S(=O)(=O)N3CCOCC3)c2)cc1	12-LOX inh 28.2µM
Cc1ccc(S(=O)(=O)NNC(=O)c2sccc2-n2cccc2)cc1	12-LOX inh 32µM
COc1ccccc1-c1cc(C(=O)NCCc2ccc(Cl)cc2)nc2c1cnn2C	none (no result: USP2a inh, PTAP TSG101 blk, Eya2 inh)
O=c1c2ccccc2sc2ccc(NCCCN3CCOCC3)cc12	12-LOX inh 14.1µM (no result: USP2a inh, Eya2 inh)
O=[N+]([O-])c1cc(C(F)(F)F)ccc1NCCNC(=S)Nc1ccc(Cl)cc1	12-LOX inh 39.8µM
Cc1cc(O)c(N)c(C)c1Cl	12-LOX inh 16µM
CC(C)(C)c1ccc(Cc2n[nH]c(=S)[nH]c2=O)cc1	12-LOX inh 16µM
Cc1ccc(-c2ccc(CN3C(C)C(=O)N(Cc4cn(Cc5ccco5)nn4)CCS3(=O)=O)cc2)cc1 (stereo unspecified)	12-LOX inh 11µM (no result: USP2a inh, PTAP TSG101 blk, Eya2 inh)
Cc1nn(-c2nc3c(c(=O)n(CC(N)=O)c(=O)n3C)n2Cc2ccccc2)c(C)c1C	none (no result: USP2a inh, PTAP TSG101 blk, Eya2 inh)
CCC1S/C(=N/C(=O)NC2CCCCC2)NC1=O (stereo unspecified)	none
Cc1cc(/C=C2\SC(=S)NC2=O)c(C)n1-c1ccc(O)cc1	12-LOX inh 28.2µM
CCOC(=O)/C(C(=O)Nc1ccccc1Cl)=C1/NC(C)(C)Cc2ccccc21	none
CCC(Cn1ccnc1)NC(=O)c1cccc(NCc2ccc(F)cc2)c1 (stereo unspecified)	none (no result: USP2a inh, PTAP TSG101 blk, Eya2 inh)
O=C1OCC2(CCN(Cc3c[nH]c4ccccc34)C2)N1Cc1ccccc1 (stereo unspecified)	12-LOX inh 50µM (no result: USP2a inh, PTAP TSG101 blk, Eya2 inh)
COc1ccc(Nc2ccc([N+](=O)[O-])cn2)cc1	12-LOX inh 28µM
CCN1C(=O)N[C@@H](c2cccc(C(F)(F)F)c2)C(C(C)=O)=C1C	none (no result: USP2a inh, Eya2 inh)
COc1ccccc1N(C)S(=O)(=O)c1ccc(C(=O)Nc2cccc(C)c2C)cc1	none (no result: USP2a inh, PTAP TSG101 blk, Eya2 inh)
CNC(=S)N/N=C/c1cn(CCOc2ccc(OC)cc2)c2ccccc12	12-LOX inh 40µM
N#Cc1c(Nc2cccc(F)c2)sc(C(=O)c2ccc(Cl)cc2)c1N	12-LOX inh 44.7µM (no result: USP2a inh, PTAP TSG101 blk, Eya2 inh)
CCCCCCCCCOC(C)=O	none (no result: USP2a inh, PTAP TSG101 blk, Eya2 inh)
O=S(=O)(c1ccc2nc(N3CCN(c4ccccc4)CC3)ccc2c1)N1CCCC1	12-LOX inh 3.5µM (no result: USP2a inh, PTAP TSG101 blk, Eya2 inh)
O=C1N(Cc2ccc(F)cc2)C[C@H]2CN(Cc3cnc4ccccc4c3)CCN12	none (no result: USP2a inh, PTAP TSG101 blk, Eya2 inh)
CCn1c2c(c(=O)n1-c1ccccc1)CCN(CCCc1ccccc1)C2	12-LOX inh 28µM (no result: USP2a inh, PTAP TSG101 blk, Eya2 inh)
C=C(C)CN(CC)C(=O)Cc1cccs1	none (no result: USP2a inh, PTAP TSG101 blk, Eya2 inh)
Cc1ccc2sc(N(CCCN(C)C)C(=O)c3ccc(S(=O)(=O)N(C)C)cc3)nc2c1C	none
COc1cc(OC)cc(C(=O)/C=C2\Sc3ccccc3N2C)c1	none

Screening data as filed in PubChem BioAssay.
